From PubChem
Hits are enriched below; roughly 3.2% of the tested compounds scored in any of these assays.
BRCA1 expr act: activators of BRCA1 expression; MCF7-BRCA1-FFLuc reporter, luminescence, 48 h; response scale: scaled: vehicle 0%, 10 µM genistein 100%; Potency, µM (top dose mostly 46.1 µM), for the others: top-dose activation, hits mostly activators; hit rate 1.1% among 380,000; AID 624202; note: potency is the fitted concentration of half-maximal effect; nearly all actives have a fitted effect of over 80% in size
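Compounds are tested at multiple concentrations on MCF7 BRCA1-luciferase reporter cells seeded at 2000 per well; after 48 h, a single luminescence end-point is taken and curves fitted to the normalized data.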
IL-2 act: activators of IL-2; hit rate 0.065% among 360,000; IL-2 activation reporter assay, cell-based qHTS; stimulated with anti-CD3/CD4/CD28 beads; in transgenic mouse T cells; activation, % (series mostly up to about 46 µM); in the data active = activation above about 50%; inconclusive = mostly about 30% to 49%; note: 0% is about no effect
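EGFP and DsRed fluorescence is measured by plate cytometry in unstimulated transgenic mouse T cells exposed to compound for 60 minutes, then stimulated 18 hours at 37 degrees C with anti-CD3/anti-CD4 beads plus anti-CD28.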
A549 tox: kills or reduces viability of A549 cells in Nrf2 counter-screen. A549 ARE-Fluc cells, CellTiter-Fluor viability, 18-24 h. Potency, µM (top dose mostly 46 µM), for the others: at the top dose activity change, negative = cytotoxicity, most hits filed as inhibitors. hit rate 0.16% among 390,000; note: potency is the fitted concentration of half-maximal effect; % is set by controls: 0 for no effect and ±100 for the full control effect
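Cytotoxicity counterscreen: CellTiter-Fluor fluorescence was measured in A549 ARE_Fluc cells after 18-24 h of compound exposure in a concentration series. The subsequent BugLite luminescent read reports ARE-luciferase activity.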
p53 reactivation: re-activators of mutant p53; Potency, µM (series often up to 92.2 µM), inactives show at the top dose activity change, positive = activation, hits mostly activators; H1299 p53-A138V BP100-luciferase reporter, luminescence, 24 h; hit rate 0.063% among 320,000; note: potency is the fitted concentration of half-maximal effect; % of control where 0% means no effect; nearly all actives have a fitted effect of over 45% in size
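H1299 (p53-null), stable ts p53-A138V + BP100-Luc; 1000 cells/well, Opti-MEM/10% FBS; cpd 4 pt, 1:5; 24 h, 37 deg C, 5% CO2; detection reagent 10 min RT; luminescence.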
Nrf2 activator: Nrf2 pathway activation; AREc32 ARE-luciferase reporter (MCF7-derived line), luminescence, 24 h; Potency, µM (series often up to 46.1 µM), for the others: at the top dose activation, usual class: activators; hit rate 0.31% among 410,000; note: potency is the fitted concentration of half-maximal effect; % of control where 0% means no effect; nearly all actives have a fitted effect of over 65% in size
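Luciferase luminescence (Steady-Glo, 30 min at room temperature) served as the read-out of ARE activation in AREc32 cells treated with compounds for 24 hr at 37 deg C.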
Nrf2 block: inhibitors of Nrf2 signaling. hit rate 2.1% among 360,000. AID 504444. A549 ARE-Fluc reporter, luciferase luminescence, 18-24 h. Potency, µM (titrated, usually from 46 µM), for inactives: at the highest dose activity change, negative = inhibition, hits mostly inhibitors; note: potency is the fitted concentration of half-maximal effect; % is set by controls: 0 for no effect and ±100 for the full control effect; nearly all actives have a fitted effect of over 60% in size
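Two sequential reads on A549 ARE_Fluc cells exposed to compound for 18-24 h: a CellTiter-Fluor fluorescence read for viability, then a luciferase luminescence read for Nrf2/ARE activity.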
* = called active by the depositor. Unless noted, calls come from the whole dose curve; as a rule, active = well fitted curve in the direction sought with a large enough effect; inconclusive = small, poorly fitted or top-dose-only effect, or another doubt; inactive = no such curve, though single readings can be large; an effect the other way counts as inactive or inconclusive.

How did O=C(CSc1ncccn1)NCc1ccc(Cl)cc1 do in these assays?
BRCA1 expr act: inconclusive; IL-2 act: 3.7; A549 tox: -0.4%; p53 reactivation: 24.0%; Nrf2 activator: -0.8%; Nrf2 block: inconclusive

How did Cc1cccc(N2CCN(C(=O)Cn3cnc4c3c(=O)n(C)c(=O)n4C)CC2)c1C do in these assays?
BRCA1 expr act: 1.6%; IL-2 act: -0.2; A549 tox: -6.7%; p53 reactivation: -7.8%; Nrf2 activator: 0.2%; Nrf2 block: -35.4%

How did O=S(=O)(c1cc(C(F)(F)F)ccc1Cl)N1CCN(c2ncnc3ccccc23)CC1 do in these assays?
BRCA1 expr act: -54.2%; IL-2 act: -0.1; A549 tox: -12.7%; p53 reactivation: -7.9%; Nrf2 activator: -0.4%; Nrf2 block: 18.4µM*

Results for COc1ccc(-c2cc(C(=O)NCCc3ccccc3)c3c(-c4ccc(Cl)cc4)[nH]nc3n2)cc1 ?
BRCA1 expr act: 15.8%; A549 tox: inconclusive; Nrf2 activator: -0.8%; Nrf2 block: 23.1µM*

Results for Cc1c(CCC(=O)O)c(=O)oc2cc3occ(C(C)(C)C)c3cc12 ?
BRCA1 expr act: -4.5%; IL-2 act: 1.7; A549 tox: -1.3%; p53 reactivation: -5.8%; Nrf2 activator: 4.5%; Nrf2 block: 18.4µM*

How did Cc1cn([C@@H](CCCCNC(=O)OC(C)(C)C)C(=O)NCCCCCCCCCCC(=O)N2CCN(C(=O)OC(C)(C)C)CC2)nn1 do in these assays?
BRCA1 expr act: -46.5%; IL-2 act: -0.5; A549 tox: 16.4µM*; p53 reactivation: -11.7%; Nrf2 activator: -1.3%; Nrf2 block: 10.3µM*

What do the screens show for `COc1ccc(CCNC(=O)CCCn2c(=O)c3ccccc3n(CC(=O)Nc3ccc(C)cc3Cl)c2=O)cc1OC`?
BRCA1 expr act: 5.5%; A549 tox: -13.6%; Nrf2 activator: -0.5%; Nrf2 block: -18.7%

How did CC(C)c1ccc(/C=C2\C=Cc3ccccc32)cc1 do in these assays?
BRCA1 expr act: 39.1%

What do the screens show for `O=C(Nc1ccccc1)N1CCN(c2nc(-c3ccccc3)ns2)CC1`?
BRCA1 expr act: -7.4%; IL-2 act: -0.5; A549 tox: -14.2%; p53 reactivation: 0.3%; Nrf2 activator: 2.5%; Nrf2 block: 23.1µM*

What do the screens show for `CC[N+](C)(C)CCN(Cc1ccc(Cl)cc1)c1ccccn1`?
BRCA1 expr act: 0.0%; IL-2 act: 0.2; A549 tox: -9.3%; p53 reactivation: -2.7%; Nrf2 activator: 0.3%; Nrf2 block: inconclusive

Results for Cc1oc2ncn(C)c(=O)c2c1C(=O)NCCCN(Cc1ccccc1)C(C)C ?
BRCA1 expr act: 0.0%; A549 tox: 1.9%; Nrf2 activator: -0.3%; Nrf2 block: inconclusive

What do the screens show for `Cc1cccc(N2CCN(S(=O)(=O)c3ccc(-c4ccc(=O)[nH]n4)o3)CC2)c1C`?
BRCA1 expr act: -15.3%; IL-2 act: -3.3; A549 tox: inconclusive; p53 reactivation: -19.9%; Nrf2 activator: -0.6%; Nrf2 block: 13µM*

Results for Cc1ccc(-c2nn(-c3ccccc3)cc2C2CC(c3ccccc3)=NN2C(=O)CCC(=O)O)cc1 (stereo unspecified) ?
BRCA1 expr act: 0.0%; IL-2 act: -2.1; A549 tox: -6.7%; p53 reactivation: -6.5%; Nrf2 activator: -0.2%; Nrf2 block: 20.6µM*

Results for CCCCSc1ncc(C(=O)OCC)c(N)n1 ?
BRCA1 expr act: 3.55µM*; IL-2 act: 0.4; A549 tox: -7.3%; p53 reactivation: inconclusive; Nrf2 activator: 5.5%; Nrf2 block: inconclusive

Results for COc1cccc(NC(=O)C2CCCN(c3ncnc4onc(C)c34)C2)c1 (stereo unspecified) ?
A549 tox: -7.3%; Nrf2 activator: 4.3%; Nrf2 block: inconclusive

What do the screens show for `O=C(Nc1ccc(N2CCN(C(=O)c3ccco3)CC2)cc1)c1ccc(Br)cc1`?
BRCA1 expr act: -10.8%; IL-2 act: -1.0; A549 tox: -10.7%; p53 reactivation: 5.7%; Nrf2 activator: 0.2%; Nrf2 block: 16.4µM*

Results for Cc1ccc(NS(=O)(=O)c2ccc(N3CCCC3=O)cc2)cc1C ?
A549 tox: -6.3%; Nrf2 block: 14.6µM*

How did CCOC(=O)C1CCCN(S(=O)(=O)c2ccc3c(c2)CCCN3C(C)=O)C1 (stereo unspecified) do in these assays?
A549 tox: -9.0%; Nrf2 activator: 4.1%

How did O=C(Cc1cccc2ccccc12)NO do in these assays?
BRCA1 expr act: 0.0%

What do the screens show for `CN(C)S(=O)(=O)c1ccc(C(=O)Nc2nnc(-c3cccs3)o2)cc1`?
BRCA1 expr act: -22.7%; IL-2 act: 0.2; A549 tox: -4.3%; p53 reactivation: 8.1%; Nrf2 activator: 0.7%; Nrf2 block: inconclusive

Results for COc1ccc(NC(=O)C23CC4CC(C2)CC(c2ccc(C)cc2)(C4)C3)cc1 ?
BRCA1 expr act: -76.9%; IL-2 act: -0.1; A549 tox: -18.0%; p53 reactivation: inconclusive; Nrf2 activator: 3.7%; Nrf2 block: 16.4µM*

What do the screens show for `Cc1ccc(-c2csc(NC(=O)CSc3nc(C)cs3)n2)cc1`?
BRCA1 expr act: 11.2µM*; IL-2 act: -1.5; A549 tox: -0.4%; p53 reactivation: inconclusive; Nrf2 activator: 3.5%; Nrf2 block: inconclusive

How did CCCCNC(=O)c1nn(-c2ccc(C)cc2)c(=O)c2c1c1ccccc1n2C do in these assays?
A549 tox: 6.2%; Nrf2 activator: -0.6%; Nrf2 block: 1.1%

Results for Cc1cccnc1CCNC(=O)CC1C(=O)NCCN1CC1CCCCC1 (stereo unspecified) ?
BRCA1 expr act: 3.4%; IL-2 act: -0.4; A549 tox: 1.9%; p53 reactivation: -0.5%; Nrf2 activator: 1.3%; Nrf2 block: 23.1µM*

Results for CCCc1cc(C(=O)Nc2c(C)nn(Cc3ccc(C)cc3)c2C)no1 ?
A549 tox: -3.0%; Nrf2 activator: 4.0%; Nrf2 block: inconclusive

How did Cc1cccc(NS(=O)(=O)c2ccc3c(c2)CCN3C(=O)C2CCC2)c1 do in these assays?
BRCA1 expr act: -45.6%; A549 tox: -17.3%; Nrf2 activator: -1.3%; Nrf2 block: 14.6µM*

How did CN(N=Nc1cccc([N+](=O)[O-])c1)c1ccccc1 do in these assays?
BRCA1 expr act: 82.7%; IL-2 act: -0.1; A549 tox: 15.5%; p53 reactivation: inconclusive; Nrf2 activator: inconclusive; Nrf2 block: inconclusive

How did CCN(CC)CCNC(=O)Nc1ccc2c(c1)N(Cc1ccccc1)C(=O)c1ccccc1S2 do in these assays?
A549 tox: -5.6%; Nrf2 activator: 13.2%; Nrf2 block: -5.0%
